Measurements: PubChem BioAssay (NCATS)
Several values for one entry are separate records, joined by “and”; a condition that tells them apart may be missing. Identical values can stand only once. Results filed as inconclusive are left out. Activity calls are given as the source filed them. The call rests on the fitted dose curve; in most records, active means well fitted curve in the direction sought with a large enough effect; inconclusive means small, poorly fitted or top-dose-only effect, or another doubt; inactive means no such curve, though single readings can be large; an effect the other way counts as inactive or inconclusive.

Columns and labels:
[1] = Viability qHTS for spleen associated tyrosine kinase inhibitor (SYKi) naive MV4-11 cells (AID 1963823); further: nearly all actives have a fitted effect of over 40% in size
In short: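 qHTS, SYK inhibitor-naive MV4-11; 500 cells/well; 72 hr compound exposure, 37 C; CellTiter-Glo added, 10 min RT; luminescence read.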

[2] = Viability qHTS for spleen associated tyrosine kinase inhibitor (SYKi) drug resistant MV4-11 cells (AID 1963824); further: nearly all actives have a fitted effect of over 35% in size
In short: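 SYK-inhibitor-resistant MV4-11 AML cells were seeded at 500 per well onto compound and cultured 72 hours (37 °C, 5% CO2). CellTiter-Glo was then added, and after 10 min at room temperature, luminescence gave viability.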

[3] = Quantitative highthroughput screen to assess conditional lethalithy of NOMO1 cells grown in RPMI1640 with dialyzed fetal bovine serum (RPMI+ds) (AID 1963877); further: nearly all actives have a fitted effect of over 30% in size;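 on Viability: series mostly up to about 46 µM; 100% = DMSO control wells and 0% = empty wells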
In short: (§1)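 Each medium arm—HPLM with 10% dialyzed FBS, or RPMI1640 with 5 mM glucose and 10% untreated or dialyzed FBS—was screened against an 11-point, 3-fold compound titration for 48 h at 37 °C, with CellTiter-Glo luminescence as endpoint.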

[4] = Quantitative highthroughput screen to assess conditional lethalithy of P12 Ichikawa cells grown in Human Plasma-Like Medium with dialyzed fetal bovine serum (HPLM+ds) (AID 1963879); settings: Potency: viability; further: nearly all actives have a fitted effect of over 35% in size; on Viability: series mostly up to about 46 µM
In short: as §1

[5] = Quantitative highthroughput screen to assess conditional lethalithy of P12 Ichikawa cells grown in RPMI1640 with dialyzed fetal bovine serum (RPMI+ds) (AID 1963880); settings: Potency: P12-Ichikawa viability; further: nearly all actives have a fitted effect of over 35% in size;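 on Viability: 100% = DMSO wells and 0% = empty wells on each plate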
In short: as §1

[6] = Quantitative highthroughput screen to assess conditional lethalithy of P12 Ichikawa cells grown in RPMI1640 with untreated serum (RPMI+s) (AID 1963881); settings: Potency: viability; further: nearly all actives have a fitted effect of over 35% in size;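 on Viability: series mostly up to about 46 µM; 100% = DMSO wells and 0% = empty wells without cells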
In short: as §1

[7] = Quantitative highthroughput screen to assess conditional lethalithy of SEM cells grown in Human Plasma-Like Medium with dialyzed fetal bovine serum (HPLM+ds) (AID 1963882); further: nearly all actives have a fitted effect of over 35% in size; on Viability: series mostly up to about 46 µM
In short: as §1

[8] = Quantitative highthroughput screen to assess conditional lethalithy of SEM cells grown in RPMI1640 with dialyzed fetal bovine serum (RPMI+ds) (AID 1963884); further: nearly all actives have a fitted effect of over 35% in size;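 on Viability: series mostly up to about 46 µM; 100% = DMSO control wells and 0% = empty wells without cells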
In short: as §1

[9] = Cellular viability qHTS for adrenocortical cancer (ACC) cell line SW-13 (AID 1963989); settings: SW-13 ACC cells viability, CellTiter-Glo, 48 h; activity (max response): stronger effect = lower value; further: nearly all actives have a fitted effect of over 65% in size;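 on activity (max response): cells grown in serum-free medium with ITS supplement; on the % scale 0 is the no-effect control and ±100 the full control effect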
In short: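 48 h treatment, SW-13 in ITS/DMEM serum-free; doses up to 46 uM; readout CellTiter-Glo luminescence; curve fit four-parameter logistic.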

[10] = Cellular viability qHTS for adrenocortical cancer (ACC) cell line NCI-H295R (AID 1963990); further: nearly all actives have a fitted effect of over 60% in size
In short: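 Compound titrations (up to 46 uM final) are applied to NCI-H295R cultures for 48 h at 37C. Viable cell number is estimated by CellTiter-Glo signal, normalised to DMSO and doxorubicin controls.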

[11] = Quantitative highthroughput screen to assess conditional lethalithy of NOMO1 cells grown in Human Plasma-Like Medium with dialyzed fetal bovine serum (HPLM+ds) (AID 1963878); further: nearly all actives have a fitted effect of over 35% in size;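 on Viability: 100% = DMSO wells and 0% = empty wells on each plate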
In short: as §1

[12] = Quantitative highthroughput screen to assess conditional lethalithy of SEM cells grown in RPMI1640 with unreated serum (RPMI+s) (AID 1963883); further: nearly all actives have a fitted effect of over 35% in size;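 on Viability: 100% = DMSO wells and 0% = empty wells without cells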
In short: as §1
Potency means the concentration at half of the fitted maximal effect.

CC[C@]1(O)C[C@H]2CN(CCc3c([nH]c4ccccc34)[C@@](C(=O)OC)(c3cc4c(cc3OC)N(C=O)[C@H]3[C@@](O)(C(=O)OC)[C@H](OC(C)=O)[C@]5(CC)C=CCN6CC[C@]43[C@@H]65)C2)C1
active: Potency [1] 11.8 nM | Potency [2] 119 nM and 10.5 nM | Potency [3] 0.0662 µM | Potency [4] 0.0264 µM | Potency [5] 0.0418 µM | Potency [6] 0.0264 µM | Potency [7] 0.0332 µM | Potency [8] 0.0469 µM | Potency [9] 8.2 nM and 28.2 nM | Potency [10] 146 nM and 1.78 µM

CCc1cccc2c3c([nH]c12)C(CC)(CC(=O)O)OCC3 (stereo unspecified)
inactive: Potency [1] | Potency [2] | Potency [3] | Potency [11] | Potency [4] | Potency [5] | Potency [6] | activity (max response) [9] 7.18% | Potency [10]

CNC(=O)c1cc(Oc2ccc(NC(=O)Nc3ccc(Cl)c(C(F)(F)F)c3)c(F)c2)ccn1
inactive: Potency [3] | Potency [5]
active: Potency [1] 296 nM | Potency [2] 291 nM and 590 nM | Potency [11] 3.32 µM | Potency [12] 0.372 µM | Potency [8] 0.332 µM | Potency [9] 3.98 µM | Potency [10] 7.08 µM

C[C@H](CCC(=O)O)[C@H]1CCC2C3C[C@H](O)[C@@H]4C[C@H](O)CC[C@]4(C)C3CC[C@@]21C (stereo partly specified)
inactive: Potency [1] | Potency [2] | Potency [3] | Potency [11] | Potency [4] | Potency [5] | Potency [6] | Potency [12] | activity (max response) [9] 1.86% | Potency [10]

COc1cc(C)c(Sc2cnc(NC(=O)c3ccc(CNC(C)C(C)(C)C)cc3)s2)cc1C(=O)N1CCN(C(C)=O)CC1 (stereo unspecified)
active: Potency [1] 2630 nM | Potency [2] 3.32 µM | Potency [3] 20.9 µM | Potency [11] 23.5 µM | Potency [7] 4.18 µM | Potency [12] 4.18 µM | Potency [8] 3.32 µM | Potency [10] 8.91 µM

COc1ccc(C2CNC(=O)C2)cc1OC1CCCC1 (stereo unspecified)
inactive: Potency [2] | Potency [3] | Potency [11] | Potency [4] | Potency [5] | Potency [6] | Potency [12] | Potency [8] | activity (max response) [9] 1.73% and 4.14% | Potency [10]
active: Potency [1] 525 nM

C=CC(=O)Nc1cccc(Oc2nc(Nc3ccc(N4CCN(C)CC4)cc3)ncc2Cl)c1
inactive: Potency [11]
active: Potency [1] 206 nM | Potency [2] 517 nM and 525 nM | Potency [3] 5.9 µM | Potency [7] 2.35 µM | Potency [12] 0.833 µM | Potency [8] 1.87 µM | Potency [9] 1.26 µM | Potency [10] 2.51 µM

Cc1ncc([N+](=O)[O-])n1CCO
inactive: Potency [1] | Potency [2] | Potency [3] | Potency [11] | Potency [4] | Potency [5] | Potency [6] | Potency [7] | Potency [12] | activity (max response) [9] -0.254% | Potency [10]

Cn1cc(-c2[nH]c3cc(NC(=O)[C@H](N)C4CCCCC4)cc4c3c2C=NNC4=O)cn1
active: Potency [1] 66.1 nM | Potency [2] 164 nM and 83.3 nM | Potency [3] 5.26 µM | Potency [4] 16.6 µM | Potency [5] 6.62 µM | Potency [6] 7.43 µM | Potency [7] 2.96 µM
inactive: Potency [10]

COc1cc(CCc2cc(NC(=O)c3ccc(N4C[C@@H](C)N[C@@H](C)C4)cc3)n[nH]2)cc(OC)c1
active: Potency [1] 1180 nM | Potency [2] 1.64 µM | Potency [3] 18.7 µM | Potency [4] 20.9 µM | Potency [7] 5.26 µM | Potency [12] 4.69 µM | Potency [9] 28.2 µM

C[C@@H]1C[C@H]2[C@@H]3CCC4=CC(=O)C=C[C@]4(C)[C@@]3(Cl)[C@@H](O)C[C@]2(C)[C@@]1(OC(=O)c1ccco1)C(=O)CCl
active: Potency [1] 16.8 µM and 8.33 µM | Potency [2] 8.41 µM and 4.68 µM | Potency [3] 6.62 µM | Potency [11] 1.18 µM
inactive: Potency [7] | Potency [12] | Potency [8]

CCOC(=O)[C@@H](N)CCC(=O)N[C@@H](CSCc1ccccc1)C(=O)N[C@@H](C(=O)OCC)c1ccccc1
inactive: Potency [3] | Potency [4] | Potency [5] | Potency [6] | Potency [7] | Potency [12] | Potency [8] | activity (max response) [9] -10.6%
active: Potency [1] 5900 nM | Potency [2] 5.9 µM

CCCCc1oc2ccccc2c1C(=O)c1cc(I)c(OCCN(CC)CC)c(I)c1
active: Potency [1] 18.8 µM and 16.6 µM | Potency [2] 23.7 µM and 18.6 µM | Potency [3] 20.9 µM | Potency [9] 31.6 µM | Potency [10] 22.4 µM
inactive: Potency [4] | Potency [5] | Potency [6] | Potency [7] | Potency [8]

CN1CCC(COc2cnc(-c3cccc(Cn4nc(-c5cccc(C#N)c5)ccc4=O)c3)nc2)CC1
inactive: Potency [3] | Potency [11] | Potency [4] | Potency [6] | Potency [8]
active: Potency [1] 7.42 µM and 8.2 µM | Potency [2] 7.42 µM and 13 µM | Potency [10] 25.1 µM

C[C@@H]1COCCN1c1cc(C2(S(C)(=N)=O)CC2)nc(-c2ccnc3[nH]ccc23)n1 (stereo partly specified)
active: Potency [1] 1480 nM | Potency [2] 1.18 µM and 2.59 µM | Potency [3] 2.95 µM | Potency [11] 1.17 µM | Potency [4] 4.17 µM | Potency [5] 2.95 µM | Potency [6] 4.67 µM | Potency [12] 1.17 µM | Potency [10] 3.98 µM
